The text below walks through data of PubChem BioAssay AID651744 (Broad Institute, 2012).

The structures appear in SMILES notation. In all, about 5,600 compounds went through this assay and about 3,100 (55%) were called active. Not shown: some 3% with an inconclusive outcome.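 How the source made its calls: active means mean loss of cell viability signal at or above a set limit, and enough replicates individually reaching it; inconclusive means meets only the mean limit or only the replicate share; inactive means meets neither condition.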 So high a share suggests a set chosen from earlier hits. These entries were drawn from the full list.

As a reminder, the inhibition is the drop in the measured response relative to a control, in per cent.

A short description of the experiment: NIH/3T3 fibroblast cytotoxicity, confirmation, cytotoxicity control, cell-based, cherry-pick, single point, set 2 (AID 651744).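 Further: 0% = median of neutral control wells and 100% = median of positive control wells.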 To be noted: NIH/3T3 viability, CellTiter-Glo ATP luminescence, 90 h; at 24.9 µM; stronger effect = higher value. (In general: Cellular ATP, detected with luciferase, serves as a proxy for viable cell number.)
For the molecule `CC(C)CC#Cc1ccc2c(c1)O[C@H](CN(C)Cc1ccncc1)[C@H](C)CN([C@H](C)CO)S2(=O)=O`, the inhibition was 104% (active).

With `C[C@H]1CCCCO[C@H](CN(C)Cc2ccccc2)[C@@H](C)CN([C@@H](C)CO)C(=O)c2cc(NC(=O)NC3CCCCC3)ccc2O1`, the inhibition is 102% (active).

As for `Cc1ccc(S(=O)(=O)N(C)C[C@H]2OCCCC[C@H](C)Oc3ccc(NC(=O)Cc4ccccc4)cc3C(=O)N([C@@H](C)CO)C[C@@H]2C)cc1`, the inhibition is -4.04% (inactive).

`C[C@@H]1CN([C@H](C)CO)S(=O)(=O)c2ccc(C#C[C@@H](C)O)cc2O[C@@H]1CN(C)Cc1ccc(-c2ccccc2)cc1`: the inhibition is 105% (active).

As to `COc1ccc(S(=O)(=O)N(C)C[C@H]2Oc3c(NC(=O)Nc4cccc5ccccc45)cccc3C(=O)N([C@@H](C)CO)C[C@H]2C)cc1`, the inhibition was 26.1% (inactive).

For the molecule `C[C@H]1CN([C@@H](C)CO)C(=O)Cc2cc(NC(=O)Cc3cn(C)c4ccccc34)ccc2O[C@@H]1CN(C)Cc1ccccc1`, the inhibition is 18.1% (inactive).

In the case of `O=C(CN1CCOCC1)N1CCCCN2[C@@H](CO)[C@H](c3ccc(-c4ccccc4)cc3)[C@@H]2C1`, the inhibition is 6.88% (inactive).

Regarding `CN(C)C(=O)c1ccc(-c2ccc([C@@H]3[C@H](CO)N4CCCCN(S(C)(=O)=O)C[C@@H]34)cc2)cc1`, the inhibition was 6.63% (inactive).

Take `CCCC#Cc1ccc2c(c1)O[C@@H](CN(C)C(=O)c1ccccc1F)[C@H](C)CN([C@H](C)CO)S2(=O)=O`: the inhibition is 24.6% (inactive).

In the case of `C[C@H]1CN([C@@H](C)CO)C(=O)CCCn2cc(nn2)CO[C@H]1CN(C)C(=O)c1ccccc1`, the inhibition is 7.66% (inactive).

Turning to `COc1ccc(CN(C)C[C@H]2OCCCC[C@H](C)Oc3ccc(NC(=O)Nc4ccc5c(c4)OCO5)cc3C(=O)N([C@H](C)CO)C[C@@H]2C)cc1`, the inhibition is 103% (active).

In the case of `COc1ccc(NC(=O)N(C)C[C@@H]2Oc3c(NC(=O)NC4CCCCC4)cccc3C(=O)N([C@@H](C)CO)C[C@@H]2C)cc1`, the inhibition was 2.03% (inactive).

With `CCCNC(=O)N(C)C[C@@H]1Oc2ncc(C#Cc3ccccc3F)cc2C(=O)N([C@@H](C)CO)C[C@H]1C`, the inhibition is 41.6% (active).

In the case of `C[C@H]1CN([C@@H](C)CO)S(=O)(=O)c2ccc(C#Cc3cccc(F)c3)cc2O[C@@H]1CN(C)S(=O)(=O)c1cn(C)cn1`, the inhibition is 77.2% (active).

In the case of `C[C@H]1CCCCO[C@@H](CN(C)S(=O)(=O)c2cccs2)[C@@H](C)CN([C@@H](C)CO)C(=O)c2cc(NS(=O)(=O)c3ccc(Cl)cc3)ccc2O1`, the inhibition is 11.8% (inactive).

Regarding `C[C@H](O)C#Cc1ccc([C@@H]2[C@H]3CN(S(=O)(=O)c4ccccc4)CCCCN3[C@H]2CO)cc1`, the inhibition is 25.4% (inactive).

Turning to `CN(C)C(=O)c1ccc(-c2ccc([C@H]3[C@@H](CO)N4CCCCN(CC5CC5)C[C@H]34)cc2)cc1`, the inhibition is -3.83% (inactive).

Take `Cc1ccc(S(=O)(=O)Nc2ccc3c(c2)C(=O)N([C@H](C)CO)C[C@H](C)[C@H](CN(C)C(=O)Nc2ccc(F)cc2)OCCCC[C@H](C)O3)cc1`: the inhibition was 1.65% (inactive).

Turning to `CCS(=O)(=O)N1CCCCN2[C@@H](CO)[C@@H](c3ccc(-c4ccccc4)cc3)[C@@H]2C1`, the inhibition was 49.5% (active).

Regarding `C[C@@H]1CCCCO[C@@H](CN(C)S(=O)(=O)c2ccc(Cl)cc2)[C@H](C)CN([C@@H](C)CO)C(=O)c2cc(NC(=O)Cc3ccccc3)ccc2O1`, the inhibition was 12.4% (inactive).

On to `O=C(c1cccc(F)c1)N1CCCCN2[C@H](CO)[C@H](c3ccc(-c4ccncc4)cc3)[C@H]2C1`, for which the inhibition was -0.739% (inactive).

As for `N#Cc1ccc(-c2ccc3c(c2)[C@@H]2[C@@H](CCN2C(=O)Cc2ccncc2)[C@@H](CO)N3)cc1`, the inhibition was 14.4% (inactive).

As to `C[C@@H]1CN([C@H](C)CO)C(=O)c2cccc(NC(=O)NC3CCCCC3)c2O[C@H]1CN(C)Cc1ccc(C(F)(F)F)cc1`, the inhibition was 106% (active).

On to `COc1ccccc1C#Cc1ccc([C@@H]2[C@H](CO)N3CCCCN(C(=O)C4CCCC4)C[C@@H]23)cc1`, for which the inhibition was 103% (active).

On to `COc1ccc(S(=O)(=O)N(C)C[C@H]2OCCCC[C@H](C)Oc3ccc(NS(=O)(=O)c4ccc(F)cc4)cc3C(=O)N([C@@H](C)CO)C[C@@H]2C)cc1`, for which the inhibition is -33.1% (inactive).

`C[C@@H]1CN([C@@H](C)CO)S(=O)(=O)c2ccc(C#CCN(C)C)cc2O[C@H]1CN(C)C(=O)C1CC1`: the inhibition was 15.6% (inactive).

`C[C@@H]1CN([C@@H](C)CO)S(=O)(=O)c2ccc(-c3ccncc3)cc2O[C@@H]1CN(C)C(=O)Nc1ccc(F)cc1`: the inhibition is 21.8% (inactive).

For the molecule `O=C(C1CCCC1)N1CCCCN2[C@@H](CO)[C@H](c3ccc(-c4cccc(F)c4)cc3)[C@@H]2C1`, the inhibition is 105% (active).

For `N#C[C@@H]1[C@@H](c2ccc(C#Cc3cccc(F)c3)cc2)[C@@H](CO)N1C(=O)C1CCC1`, the inhibition was 22.8% (inactive).

For `C[C@@H]1CCCCO[C@H](CN(C)C(=O)NC2CCCCC2)[C@H](C)CN([C@H](C)CO)C(=O)c2cc(NS(=O)(=O)c3ccc(Cl)cc3)ccc2O1`, the inhibition is -1.41% (inactive).

In the case of `CCCC#Cc1ccc([C@H]2[C@H](CO)N3CCCCN(C(=O)c4ccc5c(c4)OCO5)C[C@@H]23)cc1`, the inhibition is 85.9% (active).

In the case of `OC[C@H]1[C@H](c2ccc(-c3cccc(F)c3)cc2)[C@@H]2CN(Cc3cncnc3)CCCCN12`, the inhibition is 31.7% (active).

For `C[C@H]1CCCCO[C@H](CN(C)S(=O)(=O)c2ccc(Cl)cc2)[C@@H](C)CN([C@@H](C)CO)C(=O)c2cc(NC(=O)Nc3ccc4c(c3)OCO4)ccc2O1`, the inhibition was 7.66% (inactive).

`O=S(=O)(Cc1ccccc1)N1CCCCN2[C@@H](CO)[C@H](c3ccc(-c4ccccc4)cc3)[C@@H]2C1`: the inhibition was 106% (active).

On to `C[C@@H]1CN([C@H](C)CO)C(=O)Cc2cc(NC(=O)c3ccncc3)ccc2O[C@H]1CN(C)Cc1ccc(-c2ccccc2)cc1`, for which the inhibition was 102% (active).

In the case of `C[C@@H]1CN([C@@H](C)CO)C(=O)c2cc(NC(=O)Nc3cccc4ccccc34)ccc2O[C@H]1CN(C)Cc1ccc(Cl)c(Cl)c1`, the inhibition is 18.8% (inactive).

Take `COc1ccccc1-c1ccc2c(c1)O[C@@H](CN(C)C)[C@H](C)CN([C@H](C)CO)S2(=O)=O`: the inhibition is 19.5% (inactive).

For the molecule `CC(=O)N(C)C[C@H]1Oc2cc(C#CCN(C)C)ccc2S(=O)(=O)N([C@@H](C)CO)C[C@@H]1C`, the inhibition is 16.1% (inactive).

`CN1C(=O)c2cc(NC(=O)Nc3ccccc3F)ccc2OC[C@H]2O[C@H](CC(=O)NCc3ccc(-c4ccccc4)cc3)CC[C@H]21`: the inhibition was 23% (inactive).

`COc1ccc(S(=O)(=O)N2CCCCN3[C@H](CO)[C@@H](c4ccc(C#CC(C)C)cc4)[C@H]3C2)cc1`: the inhibition was 105% (active).

On to `C[C@H]1CN([C@@H](C)CO)C(=O)c2cccc(NS(=O)(=O)c3cn(C)cn3)c2O[C@@H]1CN(C)CC1CCCCC1`, for which the inhibition is 0.698% (inactive).

In the case of `CCC(=O)N1CCCCN2[C@H](C1)[C@@H](c1ccc(/C=C/c3ccccc3)cc1)[C@@H]2CO`, the inhibition is 103% (active).

Turning to `C[C@H](CO)N1C[C@H](C)[C@H](CN(C)C(=O)Nc2ccc3c(c2)OCO3)Oc2ncc(C#Cc3cccc(F)c3)cc2C1=O`, the inhibition is 103% (active).

For `CS(=O)(=O)N1[C@@H](C#N)[C@H](c2ccc(C#CC3CCCCC3)cc2)[C@@H]1CO`, the inhibition is 75.2% (active).

On to `CCC(=O)N1CC[C@@H]2[C@@H](CO)N(C)c3ccc(-c4ccc(F)cc4)cc3[C@@H]21`, for which the inhibition was 12.2% (inactive).

Consider `C[C@H](CO)N1C[C@H](C)[C@@H](CN(C)Cc2ccncc2)Oc2cc(Br)ccc2S1(=O)=O`, for which the inhibition is 51.2% (active).

As for `C[C@@H]1CN([C@H](C)CO)S(=O)(=O)c2ccc(C#CC3CCCC3)cc2O[C@@H]1CN(C)Cc1cccnc1`, the inhibition was 104% (active).

Consider `C[C@H]1CCCCO[C@H](CN(C)Cc2ccccc2)[C@@H](C)CN([C@@H](C)CO)C(=O)c2cc(NC(=O)c3ccccc3)ccc2O1`, for which the inhibition was 40.7% (active).

As for `COc1ccccc1NC(=O)N1CCCCN2[C@H](C1)[C@H](c1ccc(-c3ccccc3)cc1)[C@@H]2CO`, the inhibition is 14.8% (inactive).

Turning to `C[C@@H]1CCCCO[C@@H](CN(C)Cc2ccc(C(F)(F)F)cc2)[C@@H](C)CN([C@H](C)CO)C(=O)c2cc(NC(=O)Nc3ccccc3)ccc2O1`, the inhibition was -8.84% (inactive).

As for `CC(=O)N(C)C[C@@H]1[C@@H](c2ccc(-c3ccccc3F)cc2)[C@@H](CO)N1C(C)=O`, the inhibition is -5.68% (inactive).

Turning to `OC[C@@H]1[C@H](c2ccc(C#CC3(O)CCCC3)cc2)[C@H]2CN(Cc3cncnc3)CCCCN12`, the inhibition was 16.8% (inactive).

`CCCN(C)C[C@@H]1Oc2cc(C#Cc3ccc(F)cc3)ccc2S(=O)(=O)N([C@H](C)CO)C[C@H]1C`: the inhibition is 105% (active).

In the case of `COc1ccccc1C#Cc1ccc([C@@H]2[C@H](CO)N3CCCCN(C(=O)C4CC4)C[C@@H]23)cc1`, the inhibition was 100% (active).

As to `CC(=O)N1CC[C@@H]2[C@H](CO)Nc3ccc(C#Cc4ccccc4F)cc3[C@@H]21`, the inhibition was 33.2% (active).
